# Pf growth 96h: P. falciparum growth inhibition at 96 hour, primary screen for plastid delayed-death inhibitors; P. falciparum luciferase reporter growth, 96 h; Potency, µM (top dose mostly 28.7 µM), for inactives: at the top dose activity change, negative = inhibition, most hits filed as inhibitors; hit rate 6.9% among 320,000; AID 504834; also: potency is read from the fitted curve at half-maximal effect; % is scaled to controls: 0 for no effect and ±100 for the full control effect
#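 Cell-based qHTS: luciferase-tagged P. falciparum in erythrocytes (2% hematocrit, 0.05% parasitemia final) incubated with compounds for 96 hours, 37 C, 5% CO2; luciferase detection reagent then added and luminescence measured.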
# Pf growth 48h: P. falciparum growth inhibition at 48 hours (one generation); P. falciparum luciferase growth in erythrocytes, 48 h; Potency, µM (highest dose often 28.7 µM), for inactives: top-dose activity change, negative = inhibition, most hits filed as inhibitors; hit rate 5.9% among 310,000; AID 504832; also: potency is read from the fitted curve at half-maximal effect; % is scaled to controls: 0 for no effect and ±100 for the full control effect
#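 Luminescence readout; reporter = integrated firefly luciferase in P. falciparum. RBC culture at 2% hematocrit, 0.1% parasitemia final, 37 C/5% CO2; decreased signal taken as growth inhibition.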
# SARS PLpro yeast: inhibitors of SARS-CoV papain-like protease in yeast; S. cerevisiae expressing SARS-CoV PLpro, growth rescue; Potency, µM (top dose mostly 32.9 µM), for inactives: top-dose activity, positive = growth rescue, actives largely listed as activators; AID 485353; hit rate 0.19% among 330,000; calls by dose curve; also: potency is read from the fitted curve at half-maximal effect; 0% is about no effect; nearly all actives have a fitted effect of over 55% in size
# Cycloheximide cs: counter-screen for Shiga toxin inhibitors: cycloheximide protein synthesis inhibition; cell reporter, cycloheximide protein synthesis inhibition counterscreen; max response, %; hit rate 12% among 300,000; in the data active = max response mostly above about 13%, no sharp cut-off; inactive = mostly below about 14%; also: read at 38.3 µM for the half of the compounds with a filed dose; 0% is about no effect
# AMA1-RON2 inh: AMA1-RON2 (P. falciparum) interaction inhibition; AID 720542; AlphaScreen AMA1-biotinylated RON2 peptide binding; Potency, µM (top dose mostly 58.2 µM), inactives show at the top dose activity change, negative = inhibition, hits mostly inhibitors; hit rate 0.2% among 360,000;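 also: potency is read from the fitted curve at half-maximal effect; 0% = vehicle wells and -100% = peptide control; nearly all actives have a fitted effect of over 45% in size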
#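 AMA1 (3D7) with his tag at 25 nM final met compounds first, then biotinylated RON2 peptide at 25 nM; detection used donor plus acceptor beads, 10 µg/mL apiece, read by AlphaScreen after 30 min at room temperature.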
# Shiga toxin inh: inhibitors of Shiga toxin in Vero cells | Vero cells, Shiga toxin protein synthesis inhibition reporter | inhibition, % at 38.7 µM | hit rate 9.2% among 290,000 | AID 2315; in the data active = inhibition mostly above about 28%, no sharp cut-off; inactive = mostly below about 43%; also: 0% is about no effect
# Numbers without * were called inactive; ? = inconclusive; / = no result shown; + = active, no number. Hits are enriched below; roughly 19% of the tested compounds scored in any of these assays. Unless noted, calls follow the shape of the dose curve; as a rule, active = well fitted curve in the direction sought with a large enough effect; inconclusive = small, poorly fitted or top-dose-only effect, or another doubt; inactive = no such curve, though single readings can be large; an effect the other way counts as inactive or inconclusive.
SMILES,Pf growth 96h,Pf growth 48h,SARS PLpro yeast,Cycloheximide cs,AMA1-RON2 inh,Shiga toxin inh
CCOCCCn1c(SCC(=O)Nc2cccc(S(=O)(=O)NC3=NCCCCC3)c2)nc2ccccc2c1=O,-9.6%,6.57µM*,-0.6%,4.9,4.2%,4.3
Cc1cc(C(C)(C)C)cc(C)c1Cn1c2[n+](c3ccc(C(F)(F)F)cc31)CCCCC2,?,3.29µM*,-9.5%,-4.5,2.2%,-5.6
CC(=O)NC(CC(=O)NNC(=O)c1cc2ccccc2cc1O)c1ccccc1 (configuration not stated),-51.8%,-2.1%,2.8%,-3.0,88.2%,-23.7
CN(CC(=O)N1CCN(Cc2ccccc2)CC1)S(=O)(=O)c1cccc2nsnc12,4.15µM*,-1.6%,-5.3%,-5.8,-1.9%,6.8
CCCCC(=O)Nc1ccc(N2CCN(C(=O)c3ccco3)CC2)cc1,?,-2.1%,?,-3.1,-26.9%,7.5
COc1ccc(NS(=O)(=O)c2ccc(N3CCOCC3)c(N)c2)cc1,0.8%,-1.6%,-6.9%,/,-8.1%,/
O=C(Nc1ccc(Cl)cc1)N1CC=CCC1,0.3%,87.1%,-8.8%,84.3*,3.2%,108.8*
CCC1CCCCN1C(=O)CSc1nnc(CNC(=O)COc2ccc(Cl)cc2)o1 (configuration not stated),10.0%,/,21.3%,1.6,10.3%,8.8
Clc1ccccc1-c1nn2c(-c3ccccn3)nnc2s1,-16.1%,8.28µM*,3.4%,3.6,-1.2%,-4.2
O=C(Nc1sccc1C(=O)N1CCOCC1)c1cccnc1,3.29µM*,36.4%,16.5%,-0.5,-0.6%,6.9
Cc1cc2c(cc1C)C(c1ccsc1)CC(=O)N2 (configuration not stated),4.65µM*,94.7%,1.4%,1.0,9.4%,-9.1
Oc1ccccc1CNc1nccs1,-11.4%,/,3.0%,-1.8,4.1%,17.7
CCOC(=O)N1N=C(c2ccccc2)CC1(O)C(F)(F)F (configuration not stated),149.7%,123.8%,0.9%,49.3*,-12.4%,101.1*
O=C(NN=C1c2ccccc2-c2ccccc21)c1ccccc1,8.28µM*,-1.1%,6.5%,-3.3,94.8%,-20.6
CCC(C)(C)NC(=O)CN(Cc1cccs1)C(=O)C(=O)Nc1ccc2c(c1)OCCO2,?,?,5.1%,-0.6,0.0%,44.0
COc1ccc(-c2cc(C(=O)N(C)CC(=O)Nc3ccccc3C(F)(F)F)c3ccccc3n2)cc1OC,/,/,/,/,70.3%,/
O=C(Nc1ccc2c(c1)OCCO2)C(=O)c1c[nH]c2ccccc12,27.4%,97.4%,0.3%,28.9,11.6%,20.8*
COc1ccc(CN(CC(=O)NCc2ccccc2)C(=O)CCC(=O)Nc2ccccn2)cc1,-19.2%,1.7%,-12.9%,-5.2,0.0%,-14.2
Cc1ccc(CNC(=O)CC2(CC3=NS(=O)(=O)c4ccccc4N3)CCCC2)cc1,11.7µM*,?,14.9%,8.5*,-4.2%,17.8
COc1ccc(CCn2c(=N)c(C(=O)NCCN3CCOCC3)cc3c(=O)n4ccccc4nc32)cc1OC,?,?,-1.1%,2.4,63.0%,-4.8
O=C1N=C(N2CCCCC2)SC1=C1CCCC1,-2.2%,/,-0.9%,26.1*,-1.1%,45.3*
Cn1c(CN2CCN(C(=O)c3ccccc3)CC2)nc2cc([N+](=O)[O-])ccc21,-3.2%,20.4%,6.5%,18.6*,-0.7%,46.2*
COc1cc(NC(=O)CCN2CCN(C/C=C/c3ccccc3)CC2)cc(OC)c1,0.0%,?,7.4%,-1.6,-1.7%,6.3
COc1ccc(NC(=O)CS(=O)CC(=O)N2CCN(C3CCCC3)CC2)cc1 (configuration not stated),20.3%,0.8%,3.3%,-3.3,36.8%,-6.0
CC(C#N)Sc1nnc(Nc2ccccc2)s1 (configuration not stated),16.7%,-1.3%,0.1%,24.0,-3.6%,27.8
SMILES,Pf growth 96h,Pf growth 48h,SARS PLpro yeast,Cycloheximide cs,AMA1-RON2 inh,Shiga toxin inh
C=CCN(c1ccc(C(=O)NCCc2ccccc2)cc1)S(C)(=O)=O,73.7%,/,-0.7%,40.3*,5.4%,44.5
Cn1c(=O)[nH]c(=O)c2c1nc(SCC(=O)Nc1ccccc1)n2Cc1ccccc1,9.28µM*,11.7µM*,1.4%,7.5,-10.7%,-4.3
COC(=O)C1=C(N)N(c2ccccc2C(F)(F)F)C2=C(C(=O)CCC2)C1c1ccc2c(c1)OCO2 (configuration not stated),7.38µM*,3.7µM*,-2.9%,-1.5,0.8%,-10.3
Cc1cccn2c(=O)c3cc(C(=O)NCCc4ccccc4)c(=N)n(CC4CCCO4)c3nc12 (configuration not stated),29.1%,2.33µM*,10.2%,-0.6,-5.6%,-5.6
COc1ccc(N2CCN(C(CNC(=O)c3cccc(Cl)c3)c3cccnc3)CC2)cc1 (configuration not stated),1.85µM*,?,0.6%,-1.6,-12.2%,-5.5
CC(=O)Nc1ccc(CN(C)CC2CCCN(CCc3cccc(C(F)(F)F)c3)C2)cc1 (configuration not stated),?,4.15µM*,-5.5%,-1.1,-20.5%,-5.7
CCN(CC)c1ccc(/C=C(/C#N)c2nc3ccccc3[nH]2)c(OC(C)C)c1,?,?,-10.8%,47.6*,32.4%,119.2*
Cc1cc(C)nc(Nc2ccc(O)cc2)n1,5.7%,/,-1.0%,24.1*,-4.4%,40.5
CN(CCOc1ccccc1)C(=O)c1cc([N+](=O)[O-])cc([N+](=O)[O-])c1,62.1%,?,0.1%,-2.2,-2.0%,-2.4
CCCC(=O)N1CCC1(C)C(=O)NS(=O)(=O)c1ccccc1Cl (configuration not stated),/,/,/,/,10.1%,/
CC1CCCN(S(=O)(=O)c2cccc(C(=O)NCCCN3CCCC3=O)c2)C1 (configuration not stated),/,/,/,/,0.0%,/
COc1ccccc1C(=O)NNC(=O)c1ccc(NC(=O)CC(C)C)cc1,266.1%,?,-0.3%,1.7,57.1%,-5.3
Cc1cc(NC(=O)c2cccc(S(=O)(=O)N3CCOCC3)c2)no1,/,0.4%,-5.7%,-1.4,-3.4%,-14.0
O=C1/C(=C\c2ccco2)SC(=S)N1C1CCCCC1,?,23.9%,-6.1%,-3.9,/,/
C[C@H](NC(=O)C[C@@H]1C=C[C@@H](NC(=O)CN2CCOCC2)[C@@H](CO)O1)c1ccccc1,/,/,/,/,1.3%,/
Cc1ccc(NC(=O)C2C3CC4OC(=O)C2C4C3)cc1Cl (configuration not stated),7.8%,7.9%,-11.3%,6.1,2.6%,-3.8
COc1ccc(Cn2ccnc2SCC(=O)Nc2ccc(F)cc2F)cc1,/,/,/,/,-12.8%,/
Clc1cccc(Cl)c1/C=N/Nc1c(Cl)cncc1Cl,2.4%,0.1%,-0.2%,1.3,-6.2%,-3.5
COc1ccc(NCC(=O)N/N=C2\CCc3ccccc32)cc1,?,?,-2.6%,29.4*,16.7%,66.3*

# Screens deposited in PubChem by National Center for Advancing Translational Sciences (NCATS).
